This excerpt belongs to a sample that is enriched for hits.
AmpC inh no detg – AmpC beta-lactamase inhibition without detergent; hit rate 0.52% among 330,000; P00811; AmpC nitrocefin hydrolysis, absorbance 480 nm, 0.0001% Triton; Potency, µM (doses to about 57.1 µM), without a hit: at the top dose activity change, negative = inhibition, hits mostly inhibitors;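 note: potency is the fitted concentration of half-maximal effect; plate controls were no compound for no effect and no enzyme for full effect; nearly all actives have a fitted effect of over 20% in size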
Target sequence (P00811 whole entry, looked up): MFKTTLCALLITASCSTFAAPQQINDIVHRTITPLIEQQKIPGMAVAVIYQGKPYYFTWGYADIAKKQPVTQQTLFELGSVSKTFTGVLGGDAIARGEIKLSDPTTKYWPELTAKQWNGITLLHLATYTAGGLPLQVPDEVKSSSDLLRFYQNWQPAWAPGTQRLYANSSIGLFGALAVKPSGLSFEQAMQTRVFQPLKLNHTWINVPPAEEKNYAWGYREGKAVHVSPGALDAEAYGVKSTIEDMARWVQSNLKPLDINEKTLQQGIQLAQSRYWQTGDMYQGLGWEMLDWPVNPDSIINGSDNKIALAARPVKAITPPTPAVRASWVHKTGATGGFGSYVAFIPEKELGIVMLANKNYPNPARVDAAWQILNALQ
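20 mM phosphate pH 7.0 + 0.01% (detergent screen) or 0.0001% Triton X-100; 5.3 nM AmpC reagent; cpd preinc 15 min RT; nitrocefin (800 uM stock) to start; A480 q20 s × 4 min; Activity was normalised to no-enzyme and no-compound control wells.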
SARS PLP yeast – inhibitors of SARS-CoV papain-like protease in yeast | Potency, µM (top dose mostly 32.9 µM), without a hit: at the highest dose activity, positive = growth rescue, most hits filed as activators | S. cerevisiae expressing SARS-CoV PLpro, growth rescue | hit rate 0.19% among 330,000; calls by dose curve; note: potency is the fitted concentration of half-maximal effect; 0% is about no effect; nearly all actives have a fitted effect of over 55% in size
AmpC inh detg – inhibitors of E. coli AmpC beta-lactamase with detergent. P00811. AmpC hydrolysis of nitrocefin, absorbance 480 nm, 0.01% Triton. Potency, µM (series often up to 114 µM), for inactives: at the top dose activity change, negative = inhibition, most hits filed as inhibitors. hit rate 0.041% among 370,000. AID 485294;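 note: potency is the fitted concentration of half-maximal effect; 0% = no-compound wells and -100% = no-enzyme wells; nearly all actives have a fitted effect of over 25% in size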
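20 mM phosphate pH 7.0 + 0.01% (detergent screen) or 0.0001% Triton X-100; 5.3 nM AmpC reagent; cpd preinc 15 min RT; nitrocefin (800 uM stock) to start; A480 q20 s × 4 min; Activity was normalised to no-enzyme and no-compound control wells.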
AMA1-RON2 inh – inhibitors of Plasmodium falciparum AMA1-RON2 interaction | AlphaScreen AMA1-biotinylated RON2 peptide binding | Potency, µM (top dose mostly 58.2 µM), inactives show at the top dose activity change, negative = inhibition, usual class: inhibitors | hit rate 0.2% among 360,000;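 note: potency is the fitted concentration of half-maximal effect; 0% = vehicle wells and -100% = peptide control; nearly all actives have a fitted effect of over 45% in size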
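AMA1 (3D7) with his tag at 25 nM final met compounds first, then biotinylated RON2 peptide at 25 nM; detection used donor plus acceptor beads, 10 µg/mL apiece, read by AlphaScreen after 30 min at room temperature.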
Cycloheximide cs – counter-screen for Shiga toxin inhibitors: cycloheximide protein synthesis inhibition; cell reporter, cycloheximide protein synthesis inhibition counterscreen; max response, %; hit rate 12% among 300,000; in the data active = max response mostly above about 13%, no sharp cut-off; inactive = mostly below about 14%; note: read at 38.3 µM for the half of the compounds with a filed dose; 0% is about no effect
Shiga inhibitor – Shiga toxin inhibition; hit rate 9.2% among 290,000; inhibition, % at 38.7 µM; Vero cells, Shiga toxin protein synthesis inhibition reporter; in the data active = inhibition mostly above about 28%, no sharp cut-off; inactive = mostly below about 43%; note: 0% is about no effect
The depositor's hits bear a star; u = inconclusive; x = not tested or not shown; [ ] = dose if it differs, or a comment. Unless noted, calls come from the whole dose curve; as a rule, active = well fitted curve in the direction sought with a large enough effect; inconclusive = small, poorly fitted or top-dose-only effect, or another doubt; inactive = no such curve, though single readings can be large; an effect the other way counts as inactive or inconclusive.

SMILES	AmpC inh no detg	SARS PLP yeast	AmpC inh detg	AMA1-RON2 inh	Cycloheximide cs	Shiga inhibitor
CC(C)NC(=O)/C(C#N)=C/c1ccc(N(C)C)o1	-2.3%	-0.7%	-0.6%	-17.7%	15.8*	59.6*
O=C(Cc1ccc(Cl)cc1)NCC(=O)N1CCN(c2ccccc2)CC1	26.8%	-1.8%	1.8%	-14.3%	-2.2	-7.7
Cc1cccc(C(=O)O/N=C(\c2ccccc2)c2cccnc2)c1	-12.4%	-31.9%	0.2%	4.8%	3.3	-5.6
O=C(OCC(=O)N1CCCC1)c1ccccc1OCc1ccccc1	6.7%	-1.0%	0.7%	3.7%	20.9*	12.9
O=C(N/N=C/c1c(O)n(C2CCCCC2)c(=S)[nH]c1=O)c1ccccc1O	-37.5%	25.2%	2.1%	123.1%	15.3	10.9
O=C1CCC([N+](=O)[O-])C(c2ccc(Cl)c([N+](=O)[O-])c2)N1 (stereo not given)	-20.7%	1.6%	u	3.1%	-2.8	2.2
COc1ccc(CNc2nc(NCc3ccc(OC)cc3)c3ncn(C4CCCCC4)c3n2)cc1	x	x	x	x	49.5*	36.8*
CC(C)(C)C(=O)Nc1nc2cc3c(cc2s1)OCO3	-15.2%	1.3%	6.8%	u	37.0*	70.6*
Cc1ccc(NC(=O)CCN2CCN(CCO)CC2)cc1	x	x	x	1.5%	x	x
COc1ccccc1C(=O)NNC(=S)NC(=O)c1sc2ccccc2c1Cl	-38.0%	11.2%	-11.3%	16.1%[11.6 µM]	-1.9	-8.0
CC(=NCCc1ccccc1)C1=C(O)CSC1=O	-10.4%	11.1%	-9.9%	-14.3%	27.8*	13.6
O=C1/C(=C/N(C(=O)c2ccco2)c2ccc(Br)cc2)Sc2ccccc21	-57.8%	-25.5%	u	-0.5%	37.1*	0.0
CN(C)C(Cc1ccc(C#N)cc1)C(=O)c1ccccc1 (stereo not given)	-36.1%	-9.3%	-8.6%	9.9%	29.5*	31.8
Oc1ccc(-c2cn3ccccc3n2)cc1O	-9.9%	0.1%	-13.7%	22.4µM*	3.3	-4.0
O=C(OCc1nnc(-c2ccccc2)o1)c1cccc(-n2cnnn2)c1	-23.4%	0.6%	1.5%	13.6%	x	x
Oc1ccc(-c2cn3ccccc3n2)cc1	-3.7%	-1.5%	1.5%	0.0%	23.2*	25.3
CN1C(C(=O)Nc2ccc(OC(F)(F)F)cc2)=CC(c2ccco2)=NS1(=O)=O	-47.6%	-7.4%	-6.6%	-13.3%	10.9	29.3
O=C(Cc1c[nH]c2ccccc12)NCc1ccc2c(c1)OCO2	-7.4%	1.8%	u	-9.1%	18.7*	16.0
COc1ccc(OC)c(/C=N/NC(=O)CSc2cc(C)nc3c(OC)cccc23)c1	3.8%	0.5%	-6.3%	-24.4%	-1.2	-17.8
COc1ccc(C)cc1NC(=O)Nc1ccc(C(=O)N2CCCC2)cc1	51.1%	-9.3%	-2.1%	1.6%	14.2*	48.3*
COc1cc(NC(=S)NCCCN2CCOCC2)c(OC)cc1Cl	-8.3%	1.0%	u	-20.8%	-3.9	-2.2
CCn1c(=N)n(CC(=O)c2cccc([N+](=O)[O-])c2)c2ccccc21	-16.8%	-2.1%	-2.9%	-8.8%	37.5*	80.8*
COc1ccc(C(=O)NC(=O)Nc2cc(C)ccn2)cc1	-26.7%	-3.3%	3.2%	3.5%	34.2*	76.8*
CCn1c(SCC(=O)Nc2ccccc2C(=O)OC)nnc1-c1ccc(N)cc1	-0.2%	3.6%	-6.6%	-8.4%	1.3	-5.1
COc1ccc(CC(=O)Nc2nc3ccccc3[nH]2)cc1	-0.3%	-1.0%	-5.9%	11.0%	6.2	-7.5
SMILES	AmpC inh no detg	SARS PLP yeast	AmpC inh detg	AMA1-RON2 inh	Cycloheximide cs	Shiga inhibitor
Cc1ccc(C)c(N2CCN(C(=O)CCc3nc(-c4ccc(Br)cc4)no3)CC2)c1	1.7%	-2.5%	x	2.9%	x	x
Cc1cc(C)n(-c2nc3ccccc3c(=O)n2OCC(N)=O)n1	-2.4%	-1.5%	2.3%	9.6%	10.2	-12.8
Cc1ccc(CNC(=O)Nc2ccc(Cl)cc2)cc1	-11.7%	-2.1%	3.2%	-3.8%	17.1*	19.9
Cc1ccccc1NC(=O)c1cc(C(=O)c2cc(Cl)ccc2O)cn(-c2ccccc2C)c1=O	-45.9%	-18.8%	u	-4.1%	39.2*	46.1*
Nc1ccc(N=Nc2ccccc2O)c(N)c1	x	x	x	0.4%	x	x
COc1ccc(NS(=O)(=O)c2ccc(-c3n[nH]c(=S)n3Cc3ccccc3)cc2)cc1	7.94µM*	-1.7%	2.8%	92.5%	-0.3	7.0
Cc1ccc(S(=O)(=O)NC(CC(=O)NC2CCCC2)c2ccco2)cc1 (stereo not given)	0.398µM*	2.6%	-4.3%	11.6%	2.7	6.2
Cc1nc(CCNC(=O)c2cccs2)cs1	-18.2%	-18.4%	-5.8%	-2.9%	9.5	18.5
CC(C)CNC(=S)Nc1ccc(Oc2ccccc2)cc1	-17.5%	-79.9%	1.8%	14.2%	20.7*	22.9
CC(C)Cc1ccc(C(C)C(=O)Nc2ccccc2O)cc1 (stereo not given)	3.98µM*	-3.8%	-4.6%	-0.3%	-2.5	9.6
C/C=C/c1ccc(OCCCN2C(=O)NC(C)(C)C2=O)c(OC)c1	86.7%	2.6%	-14.1%	-0.9%	23.0*	26.7
O=C(Cc1c(F)cccc1Cl)OCC(=O)N1CCc2ccccc21	-28.2%	-0.3%	x	15.3%	x	x
CCN(CC)C(=O)CSC(Nc1ccc(F)cc1)=C(C#N)C#N	14.1µM*	0.6%	2.0%	10.5%	-3.7	22.8
O=C(c1cccc(N2C(=O)C3C4C=CC(C4)C3C2=O)c1)N1CCCc2ccccc21 (stereo not given)	18.3%	-2.7%	-7.8%	16.2%	6.7	-2.0
CCOc1ccccc1NC(=S)NC1CC2CCC1C2 (stereo not given)	-16.5%	-2.1%	-6.3%	0.6%	6.1	-1.2
CN1CCCN(Cc2nc(-c3cccc(C(F)(F)F)c3)no2)CC1	43.8%	-1.7%	8.0%	41.1%	15.8*	4.7
COC(=O)c1ccc(Cn2cc(Cl)cn2)o1	-1.9%	0.4%	-2.6%	-9.0%	-1.1	-15.2
CC(NCc1ccc2c(c1)OCO2)C(=O)N1CCc2ccccc21 (stereo not given)	-13.9%	-10.7%	u	u	-2.6	-4.7
Clc1ncnc2scc(C3COc4ccccc4O3)c12 (stereo not given)	-26.6%	-87.1%	4.2%	2.1%	6.7	21.1
O=C(NCc1ccc2c(c1)OCO2)C(=O)Nc1ccccc1	-6.8%	1.7%	-2.7%	-0.2%	22.1*	90.5*
CC1=NN(C(=O)COc2ccc(C)c(C)c2)C(O)(c2ccccc2)C1 (stereo not given)	-15.1%	5.3%	-11.6%	31.5%	-0.3	-10.6
CC1=C(C(=O)Nc2ccccn2)C(c2ccc(F)cc2)n2ncnc2N1 (stereo not given)	-3.7%	12.2%	4.2%	-4.8%	14.7*	41.9

Screening results as filed in PubChem BioAssay.
